From the supplement of paper PMC4206461
A number with no mark means an inactive call.

Experiments:
[1] = test system: Pseudomonas aeruginosa PA14 dppA1-A5 penta mutant + pBBR5.DppA1 (PA14_58350); assay: respiration area under curve with compound as sole nitrogen source, 24 h (OmniLog AUC (arbitrary units)); higher = more respiration / better utilisation as nitrogen source, active = 2000 or more
Experimental: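 Biolog Phenotype MicroArray plates PM6-PM8: each di/tripeptide is the sole nitrogen source. Tetrazolium reduction was read in the OmniLog for 24 h at 37°C and summarised as area under the respiration curve (arbitrary units). Values below 2000 count as no respiration. Strain is the SBP penta mutant complemented with DppA1 on a plasmid under its native promoter. Lys/His/Cys peptides are excluded.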

[2] = test system: Pseudomonas aeruginosa PA14 dppBCDF deletion mutant; assay: respiration area under curve with compound as sole nitrogen source, 24 h (OmniLog AUC (arbitrary units)); higher = more respiration / better utilisation as nitrogen source, active = 2000 or more; extreme values may be limits of the assay
Experimental: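 Biolog Phenotype MicroArray plates PM6-PM8: each di/tripeptide is the sole nitrogen source. Tetrazolium reduction was read in the OmniLog every 15 min for 24 h at 37°C and summarised as area under the respiration curve (arbitrary units). Values below 2000 count as no respiration. Strain is the dipeptide ABC transporter deletion mutant.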

[3] = test system: Pseudomonas aeruginosa PA14 wild type; assay: respiration area under curve with compound as sole nitrogen source, 24 h (OmniLog AUC (arbitrary units)); higher = more respiration / better utilisation as nitrogen source, active = 2000 or more
Experimental: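 Biolog Phenotype MicroArray plates PM6-PM8: each di/tripeptide is the sole nitrogen source (IF-0 medium with succinate/ferric citrate and dye mix A). Tetrazolium reduction was read in the OmniLog every 15 min for 24 h at 37°C and summarised as area under the respiration curve (arbitrary units). The paper counts values below 2000 as no respiration and above 8000 as solid respiration. Replicate datasets are averaged.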

NCC(=O)NCC(=O)N[C@@H](Cc1ccccc1)C(=O)O (plate: PM8)
respiration area under curve [1]: 3750 (active)
respiration area under curve [2]: 0

C[C@@H](O)[C@H](N)C(=O)N[C@@H](CO)C(=O)O (plate: PM8)
respiration area under curve [1]: 5330 (active)
respiration area under curve [2]: 0

O=C(O)[C@H](Cc1c[nH]c2ccccc12)NC(=O)[C@@H]1CCCN1 (plate: PM8)
respiration area under curve [1]: 1320
respiration area under curve [3]: 1260
respiration area under curve [2]: 358

N[C@@H](CO)C(=O)N[C@@H](Cc1ccccc1)C(=O)O (plate: PM7)
respiration area under curve [1]: 6220 (active)
respiration area under curve [3]: 7090 (active)
respiration area under curve [2]: 968

N[C@@H](Cc1ccccc1)C(=O)N[C@@H](Cc1ccccc1)C(=O)O (plate: PM7)
respiration area under curve [1]: 5690 (active)
respiration area under curve [2]: 2740 (active)

NC(=O)CC[C@H](N)C(=O)N[C@@H](CCC(=O)O)C(=O)O (plate: PM8)
respiration area under curve [1]: 7630 (active)
respiration area under curve [3]: 9650 (active)
respiration area under curve [2]: 3750 (active)

N[C@@H](Cc1c[nH]c2ccccc12)C(=O)N[C@@H](Cc1ccc(O)cc1)C(=O)O (plate: PM7)
respiration area under curve [3]: 1070
respiration area under curve [2]: 236

CC(C)[C@H](N)C(=O)N[C@@H](CC(N)=O)C(=O)O (plate: PM7)
respiration area under curve [3]: 12300 (active)
respiration area under curve [2]: 5280 (active)

C[C@H](N)C(=O)N[C@@H](CCC(N)=O)C(=O)O (plate: PM8)
respiration area under curve [1]: 10400 (active)
respiration area under curve [3]: 11600 (active)
respiration area under curve [2]: 3540 (active)

CC[C@H](C)[C@H](N)C(=O)N[C@H](C(=O)O)C(C)C (plate: PM6)
respiration area under curve [3]: 6570 (active)
respiration area under curve [2]: 545

C[C@@H](O)[C@H](NC(=O)CN)C(=O)O (plate: PM6)
respiration area under curve [3]: 5430 (active)
respiration area under curve [2]: 15.8

O=C(O)[C@@H]1C[C@@H](O)CN1C(=O)[C@@H]1CCCN1 (plate: PM7)
respiration area under curve [1]: 0

C[C@H](N)C(=O)N[C@@H](CO)C(=O)O (plate: PM6)
respiration area under curve [1]: 8180 (active)

N[C@@H](Cc1c[nH]c2ccccc12)C(=O)N[C@@H](Cc1c[nH]c2ccccc12)C(=O)O (plate: PM7)
respiration area under curve [3]: 1430
respiration area under curve [2]: 436

C[C@@H](N)C(=O)NCC(=O)NCC(=O)O (plate: PM8)
respiration area under curve [3]: 211
respiration area under curve [2]: 0

NCC(=O)N[C@@H](CO)C(=O)O (plate: PM6)
respiration area under curve [3]: 7870 (active)
respiration area under curve [2]: 2360 (active)

CC[C@H](C)[C@H](NC(=O)CN)C(=O)O (plate: PM8)
respiration area under curve [1]: 4580 (active)
respiration area under curve [3]: 7100 (active)
respiration area under curve [2]: 1250

CC[C@H](C)[C@H](N)C(=O)N1CCC[C@H]1C(=O)O (plate: PM6)
respiration area under curve [1]: 5060 (active)

C[C@H](NC(=O)CNC(=O)CN)C(=O)O (plate: PM8)
respiration area under curve [3]: 11300 (active)
respiration area under curve [2]: 102

N[C@@H](Cc1ccc(O)cc1)C(=O)N[C@@H](Cc1c[nH]c2ccccc12)C(=O)O (plate: PM7)
respiration area under curve [3]: 3280 (active)
respiration area under curve [2]: 1770

N[C@@H](CO)C(=O)N[C@@H](CC(=O)O)C(=O)O (plate: PM8)
respiration area under curve [1]: 2890 (active)

NCC(=O)N[C@@H](Cc1ccccc1)C(=O)N[C@@H](Cc1ccccc1)C(=O)O (plate: PM8)
respiration area under curve [3]: 8980 (active)
respiration area under curve [2]: 1840

CC(C)C[C@H](NC(=O)[C@@H](N)CO)C(=O)O (plate: PM7)
respiration area under curve [3]: 7960 (active)
respiration area under curve [2]: 3310 (active)

CSCC[C@H](NC(=O)[C@H](C)N)C(=O)O (plate: PM8)
respiration area under curve [1]: 6710 (active)

NCC(=O)NCC(=O)NCC(=O)O (plate: PM8)
respiration area under curve [3]: 7740 (active)
respiration area under curve [2]: 5.75

CC[C@H](C)[C@H](N)C(=O)N[C@@H](CC(C)C)C(=O)O (plate: PM8)
respiration area under curve [3]: 6290 (active)
respiration area under curve [2]: 924

NC(N)=NCCC[C@H](N)C(=O)N[C@@H](CCC(=O)O)C(=O)O (plate: PM6)
respiration area under curve [3]: 9830 (active)
respiration area under curve [2]: 8810 (active)

N[C@@H](CC(=O)O)C(=O)N[C@@H](CC(=O)O)C(=O)O (plate: PM6)
respiration area under curve [1]: 197

NCC(=O)N[C@@H](CC(=O)O)C(=O)O (plate: PM8)
respiration area under curve [3]: 5610 (active)
respiration area under curve [2]: 6.75

N[C@@H](Cc1ccccc1)C(=O)NCC(=O)O (plate: PM7)
respiration area under curve [3]: 7630 (active)
respiration area under curve [2]: 872

C[C@H](N)C(=O)N[C@@H](Cc1c[nH]c2ccccc12)C(=O)O (plate: PM6)
respiration area under curve [1]: 3700 (active)

N[C@@H](Cc1ccccc1)C(=O)N[C@@H](CC(=O)O)C(=O)O (plate: PM8)
respiration area under curve [3]: 2860 (active)
respiration area under curve [2]: 0

CC(C)[C@H](NC(=O)[C@@H](N)CC(N)=O)C(=O)O (plate: PM6)
respiration area under curve [3]: 7030 (active)
respiration area under curve [2]: 4910 (active)

CC(C)[C@H](NC(=O)CN)C(=O)O (plate: PM6)
respiration area under curve [1]: 1820

N[C@@H](CCC(=O)O)C(=O)N[C@@H](CC(=O)O)C(=O)O (plate: PM6)
respiration area under curve [1]: 19.3
respiration area under curve [3]: 12
respiration area under curve [2]: 0

CC(C)C[C@H](NC(=O)[C@@H](N)CC(C)C)C(=O)O (plate: PM6)
respiration area under curve [3]: 3640 (active)
respiration area under curve [2]: 1380

C[C@H](N)C(=O)NCC(=O)O (plate: PM6)
respiration area under curve [1]: 6240 (active)

CC(C)[C@H](NC(=O)[C@@H](N)CCC(=O)O)C(=O)O (plate: PM6)
respiration area under curve [3]: 5390 (active)
respiration area under curve [2]: 0

CC(C)C[C@H](NC(=O)[C@@H](N)CC(=O)O)C(=O)O (plate: PM6)
respiration area under curve [3]: 2690 (active)
respiration area under curve [2]: 0

CC(C)[C@H](NC(=O)[C@@H](N)CC(=O)O)C(=O)O (plate: PM6)
respiration area under curve [1]: 1900

CC(C)[C@H](N)C(=O)N[C@@H](C)C(=O)O (plate: PM8)
respiration area under curve [1]: 4740 (active)
